Rows were chosen to be rich in hits. Some 4.5% of all compounds tested hit in one or more screens of this group.
hgDAF-12 ag – agonists of H. glycines DAF-12 nuclear receptor; HEK293 GAL4-hgDAF12 UAS-luciferase reporter, agonist luminescence; normalized to butyrate control; activation, % at 6.8 µM; 370,000 tested, 1.8% active; AID 687014;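 active = activation above a cutoff set at the mean of all screened compounds plus 3 SD, cut at about 10% in these data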
DAX1 inh-1 – inhibits human nuclear receptor DAX1. P51843. HEK293 Gal4-DAX1 luciferase reporter, luminescence. inhibition, % at 6.75 µM. 340,000 tested, 0.99% active;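 active = inhibition above the mean over all tested compounds plus 3 SD, cut at about 4.2% in these data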;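 note: inhibition shows as a rise in luminescence from relieved DAX1 repression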
Target sequence (P51843 207-470 limits assumed): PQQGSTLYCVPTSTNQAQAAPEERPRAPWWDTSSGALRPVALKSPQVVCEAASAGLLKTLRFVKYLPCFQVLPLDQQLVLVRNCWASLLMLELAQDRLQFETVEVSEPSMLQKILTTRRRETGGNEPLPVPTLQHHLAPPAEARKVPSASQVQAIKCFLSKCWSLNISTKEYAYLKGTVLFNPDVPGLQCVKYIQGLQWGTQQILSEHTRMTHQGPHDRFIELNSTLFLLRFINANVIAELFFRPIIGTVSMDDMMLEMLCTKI
hcDAF-12 act – H. contortus DAF-12 activation, primary screen; HEK293 hcDAF-12 lit1-tk-luc reporter, luminescence; 0% DMSO, 100% Δ7-dafachronic acid; activation, % at 6.8 µM; 370,000 tested, 1.4% active; AID 652067;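 active = activation above the mean of all tested compounds plus 3 SD, cut at about 5.5% in these data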
ssDAF-12 act – activates DAF-12 receptor from parasite S. stercoralis; HEK293 ssDAF-12/GRIP1 lit1-tk-luc reporter, luminescence; % of 3 µM dafachronic acid response; activation, % at 6.8 µM; 370,000 tested, 1% active; AID 652126;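 active = activation above the mean over all tested compounds plus 3 SD, cut at about 0.9% in these data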
GAA850 FXN act – increases GAA850 frataxin promoter reporter activity; HEK293 lucGAA850 FXN promoter luciferase reporter, 24 h; percent of 10 µM SAHA response; activation, % at 6 µM; 360,000 tested, 0.56% active;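 active = activation above the average of all compounds screened plus 3 SD, cutoff fixed separately per campaign, cut at about 7.5% in these data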
DAX1 inh-2 – blocks DAX1 repression of SF-1 activated StAR promoter | 370,000 tested, 1.1% active | HEK293T StAR-luciferase reporter, SF-1/DAX-1 repression relief | inhibition, % at 6.8 µM | AID 652010;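 active = inhibition above the mean over all tested compounds plus 3 SD, cut at about 3.6% in these data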;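 note: higher inhibition means more luminescence from relief of DAX-1 repression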
Hits are given with their value.

For COC(=O)c1sc(NC(=O)CSc2nnnn2C)nc1C the results were hgDAF-12 ag inactive, DAX1 inh-1 inactive, hcDAF-12 act 5.6, ssDAF-12 act inactive, GAA850 FXN act inactive and DAX1 inh-2 inactive.
`COc1ccc(-c2cc3nc(C)cc(-c4ccc(OC)cc4)n3n2)cc1` gave hgDAF-12 ag inactive, DAX1 inh-1 inactive, hcDAF-12 act inactive, ssDAF-12 act inactive, GAA850 FXN act inactive and DAX1 inh-2 inactive.
O=C(c1cc2c(c(-c3cccc(-c4ccncc4)c3)n1)[C@@H](CCO)N(C(=O)c1ccc3c(c1)OCO3)C2)N1CCOCC1 was read as hgDAF-12 ag inactive, hcDAF-12 act inactive, ssDAF-12 act inactive and DAX1 inh-2 3.7.
For N#C[C@H]1C(O)C(O)c2ccccc2N1C(=O)c1ccccc1 (stereo partly specified) the results were hgDAF-12 ag inactive, DAX1 inh-1 4.3, hcDAF-12 act inactive, ssDAF-12 act inactive, GAA850 FXN act inactive and DAX1 inh-2 inactive.
For O=C(Nc1ccc(NC(=O)C2CC2)nc1)c1ccco1 the results were hgDAF-12 ag inactive, DAX1 inh-1 inactive, hcDAF-12 act inactive, ssDAF-12 act inactive, GAA850 FXN act inactive and DAX1 inh-2 inactive.
`CCCCCC1=CCC/C1=N\NC(=O)c1ccc2c(c1)OCO2` gave hgDAF-12 ag 12, DAX1 inh-1 inactive, hcDAF-12 act inactive, ssDAF-12 act inactive, GAA850 FXN act inactive and DAX1 inh-2 inactive.
`C/C(=N\Nc1nc2c(s1)CCCC2)c1ccc(Cl)cc1` gave hgDAF-12 ag inactive, DAX1 inh-1 inactive, hcDAF-12 act 6.3, ssDAF-12 act inactive, GAA850 FXN act inactive and DAX1 inh-2 inactive.
Cc1cc([N+](=O)[O-])ccc1NC(=O)/C=C/c1cccs1 was read as hgDAF-12 ag 12, DAX1 inh-1 inactive, hcDAF-12 act inactive, ssDAF-12 act inactive, GAA850 FXN act inactive and DAX1 inh-2 inactive.
N/C(=N\OC(=O)COc1ccc(Cl)cc1Br)c1cccnc1 was read as hgDAF-12 ag 11.2, DAX1 inh-1 inactive, hcDAF-12 act inactive, ssDAF-12 act inactive, GAA850 FXN act inactive and DAX1 inh-2 inactive.
For C=CCC1(CC=C)CCCN1C(=O)c1cc(COc2ccc(C)nc2)on1 the results were hgDAF-12 ag inactive, DAX1 inh-1 inactive, hcDAF-12 act inactive, ssDAF-12 act inactive, GAA850 FXN act inactive and DAX1 inh-2 inactive.
Screening O=C(/C=C/C=C/c1ccc2c(c1)OCO2)N1CCCCC1 returned hgDAF-12 ag inactive, DAX1 inh-1 5.3, hcDAF-12 act inactive, ssDAF-12 act inactive, GAA850 FXN act inactive and DAX1 inh-2 inactive.
For COCCCNC(=O)C[C@H]1C[C@@]2(C(=O)OC)C(=C[C@H](COCc3ccccc3)O[C@@H]2C)N(CCc2ccc(OC)c(OC)c2)C1=O the results were hgDAF-12 ag inactive, hcDAF-12 act inactive, ssDAF-12 act inactive and DAX1 inh-2 inactive.
`C/C(CCc1ccco1)=N\NC(=O)CNc1c(Br)cc(Br)cc1Br` gave hgDAF-12 ag inactive, DAX1 inh-1 6.8, hcDAF-12 act inactive, ssDAF-12 act inactive, GAA850 FXN act inactive and DAX1 inh-2 inactive.
`O=S1(=O)N=C(Nc2ccc(O)cc2)c2ccccc21` gave hgDAF-12 ag inactive, DAX1 inh-1 inactive, hcDAF-12 act inactive, ssDAF-12 act inactive, GAA850 FXN act inactive and DAX1 inh-2 inactive.
O=C(CSc1nnc(NC2CCCCC2)s1)N1CCOCC1 was read as hgDAF-12 ag inactive, DAX1 inh-1 inactive, hcDAF-12 act inactive, ssDAF-12 act inactive, GAA850 FXN act inactive and DAX1 inh-2 4.1.
`S=C(NCc1ccccn1)Nc1ccccc1Cl` gave hgDAF-12 ag inactive, DAX1 inh-1 inactive, hcDAF-12 act 5.6, ssDAF-12 act inactive, GAA850 FXN act inactive and DAX1 inh-2 inactive.
For COc1ccccc1C(=O)NC(=Nc1nc2ccccc2o1)NC(=O)c1ccccc1OC the results were hgDAF-12 ag inactive, DAX1 inh-1 inactive, hcDAF-12 act 5.9, ssDAF-12 act inactive, GAA850 FXN act inactive and DAX1 inh-2 inactive.
CCCc1cc(C(=O)NCc2ccccc2)no1 was read as hgDAF-12 ag inactive, DAX1 inh-1 inactive, hcDAF-12 act inactive, ssDAF-12 act inactive, GAA850 FXN act inactive and DAX1 inh-2 inactive.
`COc1ccc(Cn2ccc3ccc(-c4ccc5ccn(C(=O)c6ccc(C)cc6)c5c4)cc32)cc1` gave hgDAF-12 ag inactive, hcDAF-12 act inactive, ssDAF-12 act inactive and DAX1 inh-2 inactive.
`CC[C@H](CCCc1ccc(F)cc1)CN(Cc1ccc(OC)cc1)S(=O)(=O)c1ccc(C)cc1` gave hgDAF-12 ag inactive, hcDAF-12 act inactive, ssDAF-12 act inactive and DAX1 inh-2 inactive.
`CC(=O)N1CCCN(C(=O)C2CCN(c3ncnc4c3sc3cccc(F)c34)CC2)CC1` gave hgDAF-12 ag inactive, hcDAF-12 act inactive, ssDAF-12 act inactive and DAX1 inh-2 inactive.
Screening O=[N+]([O-])c1ccccc1NCc1c(O)ccc2ccccc12 returned hgDAF-12 ag inactive, DAX1 inh-1 inactive, hcDAF-12 act 6.3, ssDAF-12 act 1.6, GAA850 FXN act inactive and DAX1 inh-2 inactive.
Screening Cc1ccccc1NC(=O)c1onc2c1CCCC2 returned hgDAF-12 ag inactive, DAX1 inh-1 inactive, hcDAF-12 act inactive, ssDAF-12 act inactive, GAA850 FXN act inactive and DAX1 inh-2 inactive.
`C/C(=N\Nc1nccnc1Cl)c1ccc(O)c(C)c1` gave hgDAF-12 ag 12.3, DAX1 inh-1 inactive, hcDAF-12 act inactive, ssDAF-12 act inactive, GAA850 FXN act inactive and DAX1 inh-2 inactive.
Screening CCOC(=O)[C@]12CCCC=C1N(CCCOC)C(=O)[C@@H]2CC(=O)NCc1ccc(OC)c(OC)c1 returned hgDAF-12 ag inactive, hcDAF-12 act inactive, ssDAF-12 act inactive and DAX1 inh-2 inactive.
Cc1nc2ccccc2n1CCc1ccccc1 was read as hgDAF-12 ag inactive, DAX1 inh-1 inactive, hcDAF-12 act inactive, ssDAF-12 act inactive, GAA850 FXN act inactive and DAX1 inh-2 inactive.
Screening CCN(CC)CCNC(=O)c1cc2c(-c3ccc(Cl)cc3)nn(C)c2s1 returned hgDAF-12 ag inactive, DAX1 inh-1 inactive, hcDAF-12 act 9.7, ssDAF-12 act inactive, GAA850 FXN act inactive and DAX1 inh-2 inactive.
`Cc1ccc2nc(SC(C)C(=O)N3CCCC3)[nH]c2c1` (stereo unspecified) gave hgDAF-12 ag inactive, DAX1 inh-1 inactive, hcDAF-12 act inactive, ssDAF-12 act inactive, GAA850 FXN act inactive and DAX1 inh-2 inactive.
Screening COc1ccc(CNC(=O)[C@H](C)NC(=O)C2CCN(C(=O)[C@@H](N)CCSC)CC2)cc1 returned hgDAF-12 ag inactive, DAX1 inh-1 4.4, hcDAF-12 act inactive, ssDAF-12 act inactive, GAA850 FXN act inactive and DAX1 inh-2 inactive.
COc1ccc(CNC(=O)CCNS(=O)(=O)c2ccc3[nH]c(=O)oc3c2)cc1 was read as hgDAF-12 ag inactive, hcDAF-12 act inactive, ssDAF-12 act inactive and DAX1 inh-2 inactive.
`O=C1C(=O)N(Cc2ccc(-c3ccc(F)nc3)cc2)c2ccc(OC(F)(F)F)cc21` gave hgDAF-12 ag inactive, hcDAF-12 act inactive and ssDAF-12 act inactive.

Compound activity: PubChem, The Scripps Research Institute Molecular Screening Center
